HPGD block: blocks human HPGD enzyme activity. actives 4.3% (n = 150,000). Potency, µM, without a hit: at the highest dose activity change, negative = inhibition, hits mostly inhibitors. purified HPGD, NADH fluorescence kinetic, PGE2 substrate. P15428. AID 894; further: potency means the concentration at half of the fitted maximal effect
Target sequence (P15428 whole entry, looked up): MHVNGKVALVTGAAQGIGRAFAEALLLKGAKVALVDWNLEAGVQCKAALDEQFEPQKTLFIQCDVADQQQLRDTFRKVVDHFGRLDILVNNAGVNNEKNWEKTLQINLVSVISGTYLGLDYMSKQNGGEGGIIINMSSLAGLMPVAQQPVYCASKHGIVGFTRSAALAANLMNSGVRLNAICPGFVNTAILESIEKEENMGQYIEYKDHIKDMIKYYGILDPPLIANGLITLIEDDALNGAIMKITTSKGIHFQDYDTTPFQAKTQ
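20 nM HPGD preincubated 15 min at room temperature with compound in 50 mM Tris-HCl pH 8, 0.01% Tween 20. Started with 1 mM NAD+ and 30 uM prostaglandin E2; NADH fluorescence (360/450 nm) read 5 times over 30-s intervals, last minus first.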
PNC inhibitor: inhibitors of perinucleolar compartment assembly; PC3M PTB-GFP, PNC prevalence imaging, 16 h; stronger effect = lower value; activity change (PNC), negative = inhibition, % at 10 µM; actives 3.1% (n = 140,000);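 active means readout at or below -70, meaning at least 70% loss of cells showing the perinucleolar compartment, a nuclear body marking cancer cells; inconclusive means readout between -30 and a set limit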;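 further: plate controls were DMSO wells for no effect and camptothecin positive control wells for full effect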
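Read-out is percentage of cells bearing a perinucleolar compartment, from automated 20x imaging of fixed, Hoechst-stained PC3M PTB-GFP cells. Cells were seeded 4 h, then exposed 16 h to compound (23 nl of library stock) in duplicate plates.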
IMPase Li inh: IMPase inhibition in cells with lithium potentiation. AID 1457. Potency, µM (highest dose often 59.4 µM), for the others: at the highest dose activity, negative = IMPase inhibition, actives largely listed as inhibitors. CHO-M1 cells, IP1 TR-FRET (IP-One), carbachol + lithium. actives 0.35% (n = 210,000); active means well fitted curve in the direction sought with a large enough effect; inconclusive means small, poorly fitted or top-dose-only effect, or another doubt; inactive means no such curve, though single readings can be large; an effect the other way counts as inactive or inconclusive;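 further: IP1 builds up when IMPase is blocked and the TR-FRET signal falls; potency means the concentration at half of the fitted maximal effect; plate controls were basal vehicle for no effect and high inhibitor control for full effect; nearly all actives have a fitted effect of over 50% in size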
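Steps: plate 2000 CHO-M1 cells per well and culture 16–30 h; add compound and lithium; incubate 30 min, 37C; add d2-IP1 tracer and Eu cryptate anti-IP1 antibody in lysis buffer; read after 10 min at room temperature.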
ALDH1A1 inh: ALDH1A1 (human) enzyme inhibition; Purified ALDH1A1, NADH fluorescence, propionaldehyde substrate; Potency, µM (titrated, usually from 75.3 µM), for the others: top-dose activity, negative = inhibition, hits mostly inhibitors; actives 7.3% (n = 220,000); AID 1030;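 further: potency means the concentration at half of the fitted maximal effect; plate controls were no enzyme wells and a reference inhibitor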
NPSR antag: neuropeptide S receptor (human) antagonism, cAMP; actives 1% (n = 220,000); Q6W5P4; Potency, µM (highest dose often 38.3 µM), inactives show at the highest dose activity change, negative = inhibition, usual class: inhibitors; CHO-NPSR cells, cAMP TR-FRET, antagonist mode; active means well fitted curve in the direction sought with a large enough effect; inconclusive means small, poorly fitted or top-dose-only effect, or another doubt; inactive means no such curve, though single readings can be large; an effect the other way counts as inactive or inconclusive; further: potency means the concentration at half of the fitted maximal effect; nearly all actives have a fitted effect of over 50% in size
IMPase inh: cell-permeable inhibitors of inositol monophosphatase (IMPase). inhibition (IP1 accumulation), % at 46.1 µM. CHO-M1 cells, IP1 accumulation, HTRF TR-FRET ratio. 120,000 tested, under 10 active. P97697; active means well fitted curve in the direction sought with a large enough effect in the signal ratio, not every such curve was filed as active; inconclusive means small, poorly fitted or top-dose-only effect, or a change in a side signal; inactive means no such curve, though single readings can be large or run the other way; the % refers to the signal ratio;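 further: cells stimulated with carbachol in lithium chloride buffer; plate controls were DMSO basal wells for no effect and reference inhibitor wells for full effect; higher means more IMPase inhibition seen as more IP1 and lower FRET ratio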
Target sequence (P97697 whole entry, looked up): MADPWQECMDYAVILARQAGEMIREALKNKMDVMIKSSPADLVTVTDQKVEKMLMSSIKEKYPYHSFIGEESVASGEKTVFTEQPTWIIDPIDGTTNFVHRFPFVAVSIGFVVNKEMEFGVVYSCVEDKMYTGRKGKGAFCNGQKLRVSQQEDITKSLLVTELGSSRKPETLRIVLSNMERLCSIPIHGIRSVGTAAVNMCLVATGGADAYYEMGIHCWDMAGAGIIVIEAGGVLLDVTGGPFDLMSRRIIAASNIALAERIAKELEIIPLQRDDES
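Carbachol-driven Gq signalling in CHO-M1 cells (2000/well) generates IP1. Compounds that block IMPase raise IP1 and so reduce the FRET signal from Eu-anti-IP1 and d2-IP1 after a 10 min room-temperature lysis.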
Active calls of the source: *; ? = inconclusive; / = not tested or not shown; [ ] = remark or other dose. Most compounds without a hit are left out; they make up all but 11% or so of the library. Unless noted, the call rests on the fitted dose curve; in most records, active means well fitted inhibition curve with a large enough effect (not every such curve was filed as active); inconclusive means small, poorly fitted or top-dose-only effect, or another doubt; inactive means no such curve, though single readings can be large or run the other way. Unless noted, on the % scale 0 is the no-effect control and ±100 the full control effect.

SMILES | HPGD block | PNC inhibitor | IMPase Li inh | ALDH1A1 inh | NPSR antag | IMPase inh
CN(C)S(=O)(=O)Oc1cccc(C(=O)Nc2ccc(Cl)cc2)c1 | -17% | 19 | 16%[38.3 µM] | 16µM* | -14%[46.1 µM] | 9
O=C1c2ccccc2C2(c3ccccc3)NCCN12 (stereo not given) | -2% | ? | -6%[38.3 µM] | 11% | -28%[7.67 µM] | 3
Cc1ccc2c(Cl)c(C(=O)NCC3CCCO3)sc2c1 (stereo not given) | 14µM* | 35 | 1%[38.3 µM] | -9% | -23%[46.1 µM] | -1
Cc1cc(C)cc(NS(=O)(=O)c2ccc3[nH]cc(C(=O)N4CCc5ccccc54)c(=O)c3c2)c1 | -26% | -17 | 6% | 10µM* | 12% | /
O=C(NCc1ccco1)c1ccccc1F | ? | ? | 25%[38.3 µM] | -4% | 5%[46.1 µM] | -3
O=S(=O)(/C=C/c1ccccc1)NCc1ccccc1Cl | -10% | 18 | -2% | 6% | 4% | /
COC(=O)C(C(C)=O)C1=C/C(=N\S(=O)(=O)c2ccc(C)cc2)c2ccccc2C1=O (stereo not given) | -20% | -7 | 1%[38.3 µM] | ? | -15%[46.1 µM] | 4
CC(C)CCOc1ccc(C(=O)CCNC(C)C(=O)O)cc1 (stereo not given) | -17% | 29 | 16%[38.3 µM] | 0.13µM* | -4%[46.1 µM] | 8
S=c1[nH]c2ccc(Cl)cc2[nH]1 | 10µM* | 5 | 3% | 8.9µM* | 17% | 23
CN(CC(=O)Nc1ccc(N2CCOCC2)cc1)CC(=O)Nc1ccccc1C#N | 6% | 13 | -4% | 1% | -6%[46.1 µM] | 4
C=CCNC(=O)c1c(Cl)cccc1Cl | ? | -4 | 2% | ? | -4%[46.1 µM] | 10
O=C(NCCC1=CCCCC1)C(=O)NCc1ccccc1Cl | -1% | 37 | 10%[38.3 µM] | 7% | 0%[46.1 µM] | 9
Clc1ccc2c(NCc3ccccn3)ncnc2c1 | ? | 22 | 25%[38.3 µM] | 3.5µM* | -6%[46.1 µM] | -3
Cc1cccc(CN2CCN(C(=O)c3ccccc3F)CC2)c1 | 5% | ? | 8%[38.3 µM] | ? | -7%[46.1 µM] | 7
CC1(C)Cc2c(sc(/N=C/N3CCOCC3)c2C#N)C(C)(C)N1 | -10% | 10 | 19%[38.3 µM] | 7% | -7%[46.1 µM] | -2
O=C(c1cccc(S(=O)(=O)N2CCc3ccccc3C2)c1)N1CCN(c2ccccc2)CC1 | -13% | ? | 9% | -3% | 4% | /
Cc1ccc(S(=O)(=O)/N=C(\CN2CCOCC2)N2CCCC2)cc1 | 3% | ? | 2%[38.3 µM] | 1% | -5%[46.1 µM] | -3
CCCCC(O)(CCCC)C(=O)NNc1ccccc1 | -5% | 102 | 5% | 15% | -3% | /
O=C(Nc1ccncc1)Nc1ccncc1 | / | / | -14% | 4% | 24% | /
Cc1nc2ccccc2n1C(=O)c1ccc(Cl)cc1[N+](=O)[O-] | ? | -4 | -3% | -7% | 19% | /
Cc1cc(=O)c2cccc(Br)c2[nH]1 | -14% | -100* | -11% | 10% | -6%[46.1 µM] | -8
CCCC(=O)Nc1ccc(Cl)c(NC(=O)c2cccnc2)c1 | -4% | ? | 22%[38.3 µM] | 7% | -21%[46.1 µM] | -6[1.84 µM]
O=C(CSC(=S)N1CCCCC1)Nc1nc(-c2ccccc2)c(-c2ccccc2)o1 | -14% | 25 | 8%[38.3 µM] | -13% | -24%[46.1 µM] | 3
CC(C)(C)NC(=O)CN(C(=O)C1(C)CC(=O)N=C2C=CC=CN21)C1CCCC1 (stereo not given) | ? | -10 | 8%[38.3 µM] | ? | 7%[46.1 µM] | -10
C=CCN1C(=O)C2(NNc3ccccc3O2)c2ccccc21 (stereo not given) | -20% | -20 | -23%[38.3 µM] | 1.6µM* | -2%[46.1 µM] | 8
SMILES | HPGD block | PNC inhibitor | IMPase Li inh | ALDH1A1 inh | NPSR antag | IMPase inh
O=S(=O)(c1ccc2c(c1)C(=NO)c1cc(S(=O)(=O)N3CCCCC3)ccc1-2)N1CCCCC1 | ? | 2 | -3%[38.3 µM] | ? | 2µM* | 1
Cc1nn(-c2cccc3cccnc23)c(=O)c2ccccc12 | -9% | 34 | 29%[38.3 µM] | -1% | -1%[46.1 µM] | -2
O=C(CNS(=O)(=O)c1ccc2ccccc2c1)OCC(=O)c1ccc(Br)s1 | -14% | 45 | 1.8µM* | ? | ? | ?
CCN1/C(=C/c2ccc3cc(C)ccc3[n+]2CC)Sc2ccccc21 | -9% | -93* | -19% | -11% | 10µM* | /
CCOC(=O)c1c(NC(=O)CSc2cccc[n+]2[O-])sc(C(=O)Nc2ccccc2)c1C | / | / | 11% | 28µM* | -44% | /
Cn1cccc1C(=O)N1CCC2(CCN(Cc3ccncc3)CC2)CC1 | -1% | / | 10% | 12% | / | /
CCc1ccc(C2=NNC(=Nc3c(C)n(C)n(-c4ccccc4)c3=O)SC2)cc1 | / | / | 1% | ? | 6% | /
CCc1ccccc1NC(=O)CSc1nc2c(c(-c3ccco3)c1C#N)CCCC2 | -12% | 5 | ? | -1% | ? | 1
CC(C(=O)Nc1ccccc1-c1ccccc1)N1CCN(Cc2ccccc2)CC1 (stereo not given) | / | / | 15% | 14µM* | -38% | /
CC(=O)N1CCC(=NNS(=O)(=O)c2ccc(C)c([N+](=O)[O-])c2)CC1 | -1% | -20 | -10%[38.3 µM] | 10µM* | -10%[46.1 µM] | -4
C=C(C)CN(CC)C(=O)CSc1nc2ncc(Cl)cc2[nH]1 | 14µM* | -28 | -4%[38.3 µM] | 25µM* | -13%[46.1 µM] | -6
O=C(NCc1ccco1)c1ccc2c(c1)C(=O)c1ccccc1-2 | 16µM* | ? | -1%[38.3 µM] | 28µM* | -18%[46.1 µM] | -4
CCc1nc(SCC(=O)c2ccccc2)c2c(=O)n(C)c(=O)n(C)c2n1 | / | / | / | / | -16% | /
Cc1[nH]c2ccccc2c1C(=O)COC(=O)c1c(-c2c(F)cccc2Cl)noc1C | -8% | ? | 13% | 6% | -31% | 6
O=C1OC(Cc2ccccn2)C(O)=C1C1=NCCCN1 (stereo not given) | -4% | -83* | -2% | -2% | 13% | /
COc1ccccc1/C=N/NC(=O)CC(=O)Nc1ccc(Cl)c(Cl)c1 | -12% | 12 | -12%[38.3 µM] | -6% | -14%[46.1 µM] | 1
CN(C)Cc1ccccc1-c1ccc2ncnc(N(C)Cc3ccco3)c2c1 | -11% | / | 7% | 2% | / | /
NS(=O)(=O)c1ccc(CCNC(=O)c2cc(-c3ccccn3)nc3ccc(Br)cc23)cc1 | / | / | 11µM* | -3% | 10µM* | /
CCOC(=O)c1ccc(NC(=O)C(=O)NCCc2ccc(OC)cc2)cc1 | / | / | 3% | 12% | -9% | -5
CCn1c(SCc2nc(-c3cccs3)no2)nnc1-c1c[nH]c2ccccc12 | -9% | -16 | 28%[38.3 µM] | -10% | -22%[46.1 µM] | -13[1.84 µM]
O=C(O)c1cccnc1SC1CC(=O)N(c2cccc(C(F)(F)F)c2)C1=O (stereo not given) | -16% | 10 | 7%[38.3 µM] | 13µM* | -5%[46.1 µM] | 12
O=C(OCC(=O)N1CCCCC1)c1cc(NS(=O)(=O)c2ccc(Cl)c([N+](=O)[O-])c2)ccc1O | 8.9µM* | -2 | 20% | -5% | -23% | -10
COc1cccc(C2C(C(=O)c3cccs3)=C(O)C(=O)N2c2cc(C)on2)c1 (stereo not given) | -25% | 31 | 10µM* | -7% | 3%[46.1 µM] | ?
Cc1sc(NC(=O)c2ccccc2)c(C(=O)NC(C)C)c1C | ? | 20 | 21%[38.3 µM] | ? | 1%[46.1 µM] | -13
Cc1ccccc1OC(=O)n1c(=S)oc2cc(Cl)ccc21 | ? | -15 | 15%[38.3 µM] | 7.1µM* | -6%[46.1 µM] | -10
CCCn1c(NCc2cccc(OC)c2O)nc2ccccc21 | 4% | ? | 0% | 6.3µM* | -7%[46.1 µM] | ?
COc1ccccc1CN(CC(=O)NCC1CCCO1)C(=O)CNS(=O)(=O)c1ccc(C)cc1 (stereo not given) | 1% | 21 | 3%[38.3 µM] | 13µM* | -5%[46.1 µM] | 10
COc1ccc(-c2nnn(CC(=O)N(CC3CCCO3)C(C(=O)NC(C)(C)C)c3ccco3)n2)cc1OC (stereo not given) | / | / | -3% | -3% | 5% | /
